The whole screen tested about 3,400 compounds, of which about 840 (25%) were called active. About 11% were inconclusive and are not listed. Only a sample is shown. Measured potencies and affinities stand elsewhere. Unmarked numbers belong to inactive results.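 Rule for the calls: active = fitted half-maximal concentration of signal decrease at or below twice the sample's top tested concentration; inconclusive = flat curve between -70 and -30 percent, or poor fit; inactive = flat within 30 percent, signal rise, or potency above limit.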
Assay: T. gondii growth inhibition with IFN-gamma, dose response, cell-based, ME49Luc, HeLa, luciferase, 72 h (AID 1259418)
Conditions: T. gondii ME49Luc in IFN-y HeLa, hits give low values, -100% = high-dose IFN-γ control wells; at 19.5 µM unless noted
`Cc1oc(-c2ccccc2)nc1Cn1nnc(-c2nc(-c3ccc(F)c(Cl)c3)no2)c1C` gave a max activity of -12.6% [at 1.35 µM].
`O=C(COc1ccccc1)N1CCC2(CC1)Nc1cc(F)ccc1-n1cccc12` gave a max activity of 10.6% [at 5 µM].
`CCOc1ccc(-c2nc(CN3CCN(C(=O)Nc4ccccc4C(=O)OC)CC3)c(C)o2)cc1` showed a max activity of 6.24% [at 0.16 µM].
Compound `COc1cc(CCC(=O)N2CCC3(CC2)Nc2ccc(C)c(C)c2-n2cccc23)cc(OC)c1OC` has a max activity of -12.8% [at 2.6 µM].
`O=C(c1ccc(F)cc1)N1CCC2(CC1)Nc1ccc(Cl)cc1-n1cccc12` gave a max activity of 13.8% [at 0.68 µM].
Compound `O=C(c1ccccc1F)N1CCC2(CC1)Nc1ccc(Cl)cc1-n1cccc12` has a max activity of -6.53% [at 0.35 µM].
In the case of `COc1ccc(-c2nc(NCCc3ccc(SC)cc3)c3ccccc3n2)cc1`, the max activity is reported as -32.9%.
For `CCOC(=O)CSC1=Nc2ccccc2C2=NC(CC(=O)NCc3ccc(F)cc3)C(=O)N12` (centres undefined), the max activity was 17.3%.
`CS(=O)(=O)N1CC(=O)N2[C@@H](CO)[C@H](c3ccc(C#Cc4ccc(F)cc4)cc3)[C@@H]2C1` gave a max activity of 11.8% [at 10 µM].
In the case of `CS(=O)(=O)N1CC(=O)N2[C@H](CO)[C@@H](c3ccc(Br)cc3)[C@H]2C1`, the max activity is reported as 27.1%.
In the case of `CC(C)C#Cc1ccc([C@H]2[C@@H](CO)N3C(=O)CN(S(=O)(=O)c4ccccc4)C[C@H]23)cc1`, the max activity is reported as -8.27% [at 10 µM].
With `CS(=O)(=O)N1CC(=O)N2[C@H](CO)[C@H](c3ccc(C#CCC4CCCC4)cc3)[C@@H]2C1` the max activity was 13.6% [at 10 µM].
With `CS(=O)(=O)N1CC(=O)N2[C@H](CO)[C@@H](c3ccc(C#CCC4CCCC4)cc3)[C@H]2C1` the max activity was 29.5% [at 11 µM].
With `CC(C)C#Cc1ccc([C@H]2[C@@H](CO)N3C(=O)CN(S(=O)(=O)c4ccccc4)C[C@@H]23)cc1` the max activity was 19.2% [at 10 µM].
`Cc1ccc(C)c(CSc2ccc(-c3sc(-c4ccc(F)cc4)nc3C)nn2)c1` gave a max activity of -9.1% [at 5 µM].
With `COc1ccc(-c2nc(NCc3ccccc3OC)c3ccccc3n2)cc1` the max activity was -10.7% [at 0.68 µM].
For `O=C(Nc1ccc(-c2nc(-c3cccc(Br)c3)co2)cc1)Nc1cccc(F)c1`, the max activity was -13.2% [at 2.6 µM].
In the case of `COc1ccc(-n2c(C)cc(CNS(=O)(=O)c3ccc4c(c3)CCC(=O)N4)c2C)cc1`, the max activity is reported as 35.1%.
`CCc1ccc(S(=O)(=O)N2CSC[C@@H]2C(=O)NCCc2csc(-c3ccccc3)n2)cc1` showed a max activity of -11.2% [at 0.68 µM].
In the case of `CCS(=O)(=O)N1CSC[C@@H]1C(=O)NCCc1csc(-c2ccccc2)n1`, the max activity is reported as 7.03% [at 5 µM].
In the case of `Cc1ccccc1S(=O)(=O)N1CSC[C@@H]1C(=O)NCCc1csc(-c2ccccc2)n1`, the max activity is reported as -13% [at 0.16 µM].
With `O=C(NCCc1csc(-c2ccccc2)n1)[C@H]1CSCN1S(=O)(=O)c1ccccc1` the max activity was 14.6%.
Work on `O=C(NCCc1csc(-c2ccccc2)n1)[C@H]1CSCN1S(=O)(=O)Cc1ccccc1` yielded a max activity of 17.7% [at 2.6 µM].
`O=C(NCCc1csc(-c2ccccc2)n1)[C@H]1CSCN1S(=O)(=O)c1ccc(F)cc1` showed a max activity of 15.5% [at 10 µM].

— PubChem BioAssay AID1259418 (Broad Institute, 2018)
